# An excerpt weighted towards active compounds, which were near 0.67% of everything screened.
# Rin1-Abl PPI inh – blocks binding of human Rin1 to Abl; 360,000 tested, 0.4% active; P00519+Q13671; AID 588664; inhibition, % at 7.35 µM; TR-FRET Rin1/Abl binding, biochemical; in the data active means inhibition above about 5%, passing the limit was not always enough
# NPR2 activator – GC-B (human) receptor activation. HEK293-GC-B cells, CNP EC30, cGMP TR-FRET; 0% at EC30 CNP, 100% saturating CNP. activation, % at 10 µM. 370,000 tested, 0.11% active. AID 1920062;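 active means activation at 10 µM reaching about 35% in either raw or pattern-adjusted values, limit read from the data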
# Target sequence (P20594 whole entry, looked up): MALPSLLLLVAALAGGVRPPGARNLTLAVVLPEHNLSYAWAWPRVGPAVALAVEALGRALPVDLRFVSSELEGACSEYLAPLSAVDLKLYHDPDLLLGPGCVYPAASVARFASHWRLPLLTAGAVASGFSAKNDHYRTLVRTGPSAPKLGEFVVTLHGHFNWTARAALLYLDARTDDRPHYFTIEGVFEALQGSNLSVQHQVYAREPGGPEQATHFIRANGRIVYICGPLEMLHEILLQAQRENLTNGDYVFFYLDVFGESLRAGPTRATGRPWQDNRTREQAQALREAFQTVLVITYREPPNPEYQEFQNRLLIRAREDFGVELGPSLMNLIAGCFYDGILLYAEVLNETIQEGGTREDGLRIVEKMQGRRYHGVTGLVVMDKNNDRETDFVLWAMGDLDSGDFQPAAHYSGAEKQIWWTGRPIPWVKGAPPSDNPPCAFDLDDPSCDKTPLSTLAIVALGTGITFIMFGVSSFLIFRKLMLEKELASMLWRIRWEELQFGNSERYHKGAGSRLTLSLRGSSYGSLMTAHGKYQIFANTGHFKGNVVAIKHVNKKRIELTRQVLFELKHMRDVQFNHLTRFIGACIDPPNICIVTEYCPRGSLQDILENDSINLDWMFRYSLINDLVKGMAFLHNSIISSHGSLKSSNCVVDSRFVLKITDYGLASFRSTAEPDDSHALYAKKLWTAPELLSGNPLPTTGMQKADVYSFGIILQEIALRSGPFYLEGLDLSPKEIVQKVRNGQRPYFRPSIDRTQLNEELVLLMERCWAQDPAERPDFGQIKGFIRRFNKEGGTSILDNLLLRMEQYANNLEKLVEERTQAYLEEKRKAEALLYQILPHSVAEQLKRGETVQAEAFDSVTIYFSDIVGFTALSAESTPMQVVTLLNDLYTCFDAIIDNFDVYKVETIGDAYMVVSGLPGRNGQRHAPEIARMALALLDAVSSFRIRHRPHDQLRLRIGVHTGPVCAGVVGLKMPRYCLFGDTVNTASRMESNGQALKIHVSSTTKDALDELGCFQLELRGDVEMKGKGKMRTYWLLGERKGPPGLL
# CaV13 ICDI inh – Primary screen for inhibitors of IQ motif and Ca2+-dependent inactivation inhibitor domain binding in CACNA1D, Förster resonance energy transfer in living cells, … | inhibition, % at 12.3 µM | HEK cells, CFP/YFP FRET ICDI-IQ, plate reader, 10 min; percent FRET-ratio fall versus neutral wells | 340,000 tested, 0.098% active | AID 743397;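 active means mean replicate inhibition of at least 30% and at least 1% of replicates passing that level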;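 further: 0% = median of the neutral control wells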
# GC-A act – GC-A (human) enzyme activation; P16066; activation, % at 10 µM; HEK293 GC-A cells, cGMP TR-FRET, EC30 ANP; 0% at EC30 ANP, 100% saturating ANP; 370,000 tested, 0.14% active; AID 1671463; in the data active means activation above about 40%
# Rin1 Abl conf – Rin1-Abl interaction inhibition confirmation | shares compounds with Rin1-Abl PPI inh | 1,300 tested, 49% active | AID 602124 | inhibition, % at 7.35 µM | TR-FRET Rin1-Abl binding, purified proteins
# GFP quench – quenches GFP fluorescence, counter-screen for Rin1-Abl inhibitors. inhibition, % at 6.75 µM. inhibitors/quenchers counterscreen. 1,300 tested, 8.5% active. shares compounds with Rin1-Abl PPI inh;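 further: ABL1-eGFP fusion protein alone without its partner RIN1-SBP; 0% = protein with vehicle and 100% = wells lacking protein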
# GFP quench DR – quenches GFP in dose response, Rin1-Abl counter-screen; shares compounds with Rin1-Abl PPI inh; GFP fluorescence interference/quenching counterscreen; IC50, µM; 230 tested, under 10 active; AID 602182; call rule not given here;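 further: ABL1-eGFP fusion protein alone without its RIN1 binding partner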
# * hit, by the source's call; nt = no result shown. Unless noted, no stated cut-off is given here; in the data, active means inhibition above about 6.5%; inactive means the rest.
SMILES,Rin1-Abl PPI inh,NPR2 activator,CaV13 ICDI inh,GC-A act,Rin1 Abl conf,GFP quench,others
CN(C)Cc1cc(O)c(CN(C)C)cc1O,13*,6,-4,1,2,4,
COc1cc(/C=C2\CC/C(=C\c3cc(OC)c(O)c(OC)c3)C2=O)cc(OC)c1O,30*,1,-5,-3,34*,24*,
Cc1ccc(C)c2sc(NC(=O)CN3C(=O)CCC3=O)nc12,-4,-3,-2,7,nt,nt,
COC(=O)C[C@H]1CC[C@H]2[C@H](COc3ccc(NC(=O)c4cccs4)cc3C(=O)N2C)O1,nt,4,nt,3,nt,nt,
O=[N+]([O-])c1c(Nc2ccccc2O)ccc2nonc12,-5,-3,-5,-9,nt,nt,
Oc1cccc(/C=N/NC(=S)Nc2cccnc2)c1O,0,0,-6,-5,nt,nt,
CCn1c(SCC(=O)Nc2nccs2)nnc1-c1ccc(C)cc1,9,-4,-6,7,nt,nt,
Cn1c(N)c(S(=O)(=O)N2CCN(C(=O)c3ccco3)CC2)c(=O)n(C)c1=O,0,-3,-5,-3,nt,nt,
CCOC(=O)C1(Cc2ccccc2)CCN(Cc2cn[nH]c2-c2ccccc2)CC1,9.5*,-11,-4,-18,-1,-1,
CCN1C(=O)CC(n2c(C)nc3ccccc32)C1=O (stereo not drawn),7.9*,6,-1,3,-1,-1,
Cc1ccc2c(c1)c(=O)c1c3n2CCN(C(=O)CCl)C3CC1 (stereo not drawn),9.4*,1,-6,0,2,5,
CCOc1ccc(NS(=O)(=O)c2ccc(C(=O)N3CC(C)OC(C)C3)cc2)cc1 (stereo not drawn),8.9*,1,-5,-1,9.7*,0,
C=CCN(CC=C)C(=S)NC(=O)Cc1cccc2ccccc12,10*,2,-2,-5,-2,-1,
CN1C(=O)c2cc(NS(C)(=O)=O)ccc2OC[C@H]2O[C@@H](CC(=O)NCc3ccc(-c4ccccc4)cc3)CC[C@@H]21,nt,1,nt,4,nt,nt,
O=C(COCc1ccccc1)NC1CCCCN(Cc2cccc(Cl)c2)C1=O (stereo not drawn),nt,1,nt,3,nt,nt,
CCc1ccccc1OCC(=O)OCC(=O)Nc1cc(C)on1,1,0,-7,-3,nt,nt,
COc1cc(C(=O)OCC(=O)Nc2ccc(S(=O)(=O)N3CCCC3)cc2)cc(OC)c1OC,18*,0,-15,-2,30*,0,GFP quench DR=>68
O=S1(=O)CCOCC(CO)N1Cc1cccc(Br)c1 (stereo not drawn),nt,7,nt,-5,nt,nt,
CC1(c2nnc(-c3ccncc3)o2)CC(c2ccccc2)=NO1 (stereo not drawn),19*,1,1,-2,24*,1,
O=C1NNC(c2ccccc2)=N/C1=C\c1ccccc1Cl,6.8*,-8,1,0,8.3*,-1,
O=C(Nc1ccn(CCCN2CCN(Cc3ccc(F)cc3)CC2)c(=O)n1)OCc1ccccc1,19*,-3,-5,2,19*,0,GFP quench DR=>68
CCOc1ccc(C2C(C#N)=C(N)Oc3nc[nH]c(=O)c32)cc1 (stereo not drawn),3,2,-7,-3,nt,nt,
Cn1c(SCc2ccccc2)nnc1-c1c[nH]c2ccccc12,0,2,-3,-2,nt,nt,
O=C(CC1CCCC1)N1CC[C@H]2[C@H](CCCN2Cc2ccccc2)C1,nt,5,nt,2,nt,nt,
N#CC12CCCCC1CC1CCCCC1(C#N)N2Cc1cccnc1 (stereo not drawn),53*,nt,nt,nt,92*,-1,GFP quench DR=>68
SMILES,Rin1-Abl PPI inh,NPR2 activator,CaV13 ICDI inh,GC-A act,Rin1 Abl conf,GFP quench,others
CN(Cc1ccc(C(C)(C)C)cc1)C(=O)C1CSC2(C)CCC(=O)N12 (stereo not drawn),12*,2,-6,3,-3,-1,
O=c1cc(CO)oc(CN2CCN(Cc3ccccc3)CC2)c1O,5,5,-5,2,nt,nt,
Cc1ccc(-n2c(SCc3c(Cl)cccc3Cl)nnc2-c2ccco2)cc1,nt,-6,nt,-20,nt,nt,
Cc1[nH]n(-c2ccccc2)c(=O)c1C(C[N+](=O)[O-])c1ccc(Br)cc1 (stereo not drawn),34*,0,-4,-2,0,0,
CC(=O)N1CCN(c2nnc(-c3ccccc3)c3ccccc23)CC1,-3,0,-19,-3,nt,nt,
O=c1cc(-c2ccccc2)oc2cc(O)ccc12,64*,-3,nt,-2,0,0,
COc1ccc(C(C)C)cc1S(=O)(=O)n1cnc(C)c1,8.0*,5,-3,7,-3,0,
CCOC(=O)CC[C@@]1(C(=O)OCC)C[C@@H](CC(=O)NCc2ccc(C)o2)C(=O)N2CCCC=C21,nt,-6,nt,-3,nt,nt,
CCCCN(C(=O)C1CCN(C(=O)c2ccccc2C)CC1)c1c(N)n(CCCC)c(=O)[nH]c1=O,-1,2,-3,0,nt,nt,
CCC(C)Nc1nc2c(c(=O)n(C)c(=O)n2C)n1Cc1cccc(C)c1 (stereo not drawn),3,11,-7,20,nt,nt,
Nc1ccc2c(c1)C(=O)c1ccccc1-2,-12,-8,-5,-5,nt,nt,
Cn1c(=O)oc2cc(S(=O)(=O)N3CCCC(C(=O)Nc4nccs4)C3)ccc21 (stereo not drawn),11*,3,-6,-3,1,-1,
O=C(COc1ccc(F)c(Cl)c1)N[C@H]1CCCN(CC2CC2)C1,nt,-7,nt,-4,nt,nt,
C[C@H]1[C@@H](O)CC[C@@]23CCCN2C(=O)CCC[C@@H]13,nt,3,nt,0,nt,nt,
COc1ccc(C(=O)C2CCCN(Cc3cccn3-c3nccs3)C2)cc1F (stereo not drawn),3,7,3,-7,nt,nt,
Cc1ccc(NC(=O)CSc2nnc(-c3cccnc3)n2-c2ccc(C)cc2)cc1,11*,4,-5,-3,11*,-1,
Cc1[nH][nH]c(=O)c1C(c1ccc(-c2cccc(Cl)c2)o1)c1c(C)[nH][nH]c1=O,7.9*,nt,nt,nt,8.5*,4,
O=C(CSc1nnc(-c2cccnc2)n1-c1ccccc1)Nc1ccccc1,2,-6,-7,-10,nt,nt,
CCCC(=O)NC(c1ccco1)c1cc([N+](=O)[O-])c2cccnc2c1O (stereo not drawn),9.3*,4,4,-4,-3,5,

# Source: PubChem BioAssay
